In PubChem BioAssay (NCI):
This is part of a sample that, as a whole, favours compounds with a hit. Of some 83,000 tested, about 20% had one in any assay.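 Activity criterion: percent growth below 10, measured after cells in 96-well plates were exposed to a single compound concentration for 48 hours.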 A number with no mark means an inactive call. Active and inactive are the calls of the source.

Tests used:
Experiment in all cases: NCI-60 one-dose screen, 48 h (100 = growth as untreated, 0 = no growth, -100 = all killed)
Conditions in all cases: 10 µM unless noted
T-47D breast = tested on: T-47D breast
BT-549 breast = tested on: BT-549 breast
MDA-MB-435 melanoma = tested on: MDA-MB-435 melanoma
SW-620 colon = tested on: SW-620 colon
MCF7 breast = tested on: MCF7 breast
HCT-116 colon = tested on: HCT-116 colon
HCC-2998 colon = tested on: HCC-2998 colon
KM12 colon = tested on: KM12 colon

Row | SMILES | growth (T-47D breast) | growth (BT-549 breast) | growth (MDA-MB-435 melanoma) | growth (SW-620 colon) | growth (MCF7 breast) | growth (HCT-116 colon) | growth (HCC-2998 colon) | growth (KM12 colon)
1 | CCC(c1ccc(OC)cc1)C(CC)c1ccc(O)c(CN2CCCCC2)c1 (configuration not stated) | 36.9% | 72.1% | 81.6% | 71.6% | 63% | 38.7% | 6.27% (active) | 79.7%
2 | O=C1CN(c2ccccc2)C(=O)C1C(=O)Nc1ccc(Cl)c(Cl)c1 (configuration not stated) | 12.7% [100 µM] | 23.4% [100 µM] | 7.79% [100 µM] (active) | 20.1% [100 µM] | 15.7% [100 µM] | -19.4% [100 µM] (active) | 2.18% [100 µM] (active) | 17.2% [100 µM]
3 | Nc1c(C(=O)Nc2cccc(Cl)c2)sc2ncc(Cl)cc12 | 49.6% | 68.8% | 77.5% | 66.6% | 84% | 19.6% | 78.2% | 63.3%
4 | COc1ccc2c(c1)c(-c1nc(-c3c[nH]c4ncccc34)cs1)cn2CCN | 25.7% | 88.2% | 68.9% | 55.3% | 36.5% | 53.5% | 94.9% | 24.4%
5 | Cc1cc2nc3c4cc(Cl)ccc4n(CCN(C)C)c3nc2cc1C | 30.5% | 53.6% | 1.97% (active) | -21.9% (active) | -37.9% (active) | -12.7% (active) | -23.7% (active) | 19.1%
6 | COc1ccc(NC(=O)c2ccc3c(c2)nc(-c2cc4ccccc4[nH]c2=O)n3-c2cc(C(C)(C)C)[nH]n2)cc1 | 78.9% | 84.5% | 92.5% | 102% | 81.3% | 86% | 105% | 90.5%
7 | O=C(O[C@@H]1Cc2c(O)cc(O)cc2O[C@@H]1c1cc(O)c(O)c(O)c1)c1cc(O)c2c(c1)OCO2 | 91.3% | 96.2% | 105% | 106% | 100% | 86.3% | 104% | 101%
8 | N#CC1c2ccccc2-c2ccccc2N1C(=O)c1ccccc1 (configuration not stated) | 73.7% | 21.5% | -13.6% (active) | 27.3% | 22.3% | 6.83% (active) | -46.1% (active) | 5.94% (active)
9 | C#Cc1cccc(NC(=O)C2CCCN(C(=O)CCl)C2)c1 (configuration not stated) | 84.2% [8.25 µM] | 55.1% [8.25 µM] | 43.8% [8.25 µM] | 20.5% [8.25 µM] | 59.1% [8.25 µM] | 13% [8.25 µM] | 97.2% [8.25 µM] | 94.7% [8.25 µM]
10 | CC(Cc1ccco1)C(=O)NC(N)=O (configuration not stated) | 114% | 106% | 105% | 104% | 102% | 106% | 105% | 105%
11 | Cc1ccsc1-c1ccc2c(c1)COC2(CCCN(C)C)c1ccc(F)cc1 (configuration not stated) | 48.7% | 81.9% | 17.1% | 54.3% | 22.7% | 23.3% | -48.4% (active) | 42.6%
12 | COc1cccc(-c2nn(-c3ccccc3)cc2-c2ccnc(NCCNS(=O)(=O)c3ccc(Cl)cc3)c2)c1 | 3.58% (active) | 41.9% | 21.8% | 48.1% | 11% | 20.6% | 19.5% | 28.5%
13 | COc1ccc(NC(=O)c2ccoc2COc2ccccc2)cc1 | 95.1% | 92% | 73.6% | 97.9% | 88.6% | 87.4% | 93% | 93.9%
14 | NC(N)=N/N=C/c1ccc(-c2ccc(-c3ccc(Cl)cn3)s2)cc1 | 91.2% | 98.8% | 98.5% | 2.46% (active) | 42.8% | 50.2% | 98.4% | 14.8%
